The list is not random: actives were taken first. Their share in the collection is about 2.4%.
D2 ag-1 – agonists of human D2 dopamine receptor (beta-arrestin). P14416. DiscoveRx PathHunter D2 beta-arrestin, luminescence, 90 min; 100% = 57 uM dopamine signal. activation, % (no concentration beside the values). actives 0.084% (n = 360,000); in the data active = activation above about 40%; inconclusive = between about 15% and that limit
Target sequence (P14416 whole entry, looked up): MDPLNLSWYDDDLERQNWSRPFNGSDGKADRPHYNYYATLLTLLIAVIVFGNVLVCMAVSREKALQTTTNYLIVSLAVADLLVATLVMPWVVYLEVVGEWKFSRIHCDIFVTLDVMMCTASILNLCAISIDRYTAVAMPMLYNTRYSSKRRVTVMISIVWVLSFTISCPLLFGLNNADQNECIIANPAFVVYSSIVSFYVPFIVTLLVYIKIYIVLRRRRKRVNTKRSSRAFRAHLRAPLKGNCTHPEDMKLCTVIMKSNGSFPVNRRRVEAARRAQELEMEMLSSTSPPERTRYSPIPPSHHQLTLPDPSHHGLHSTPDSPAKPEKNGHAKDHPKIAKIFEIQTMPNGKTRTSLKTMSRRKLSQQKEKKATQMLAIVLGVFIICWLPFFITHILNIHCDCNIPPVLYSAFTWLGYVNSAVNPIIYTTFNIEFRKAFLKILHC
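DiscoveRx PathHunter D2 beta-arrestin cells (2,100/well) attached overnight, then compound-stimulated 90 min at 37 C in HBSS/10 mM HEPES/0.1% Tween-20 buffer; beta-galactosidase complementation read by luminescence after 1 h at ambient temperature. Dopamine 57 uM final (EC100) as control.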
D2 ag-2 – activates the human D2 dopamine receptor | P14416 | HEK293 T-REx D2 cells, calcium flux agonist mode | activation, % at 2 µM | actives 0.53% (n = 340,000) | AID 485358;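 active = activation over 3 SD above normal in the single-dose calcium agonist read, cut at about 30% in these data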; also: 0% is about no effect
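Calcium-flux readout, 1 cycle/sec over 180 s following compound pin transfer, in inducible HEK293 Trex D2 cells (force-coupled); dopamine controls included. Positive calcium responses during this window marked compounds as potential agonists.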
D2 PAM-1 – human D2 receptor positive allosteric modulation; DiscoveRx D2 beta-arrestin cells, luminescence, 90 min; 100% = 57 uM dopamine signal; potentiation, % (concentration not given with the values); actives 0.23% (n = 360,000); AID 624464; in the data active = potentiation above about 50%; inconclusive = mostly about 30% to 49%
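D2 cells co-treated with compound plus 50 nM dopamine (EC20) for 90 min at 37 deg C to detect potentiation. Beta-arrestin recruitment was read as enzyme-fragment luminescence after 1 h at ambient temperature. Full response was set by 57 uM dopamine.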
D2 antagonist – antagonists of human D2 dopamine receptor; P14416; actives 2% (n = 340,000); HEK293 TREx D2 cells, calcium flux, dopamine EC80; inhibition, % at 10 µM; in the data active = inhibition above about 30%; inactive = below that, where a call was filed; also: 0% is about no effect
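Inhibition of EC80 dopamine-driven calcium flux, recorded kinetically, defines activity here; cells are a tetracycline-induced HEK293 T-REx line expressing force-coupled D2.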
D2 PAM-2 – D2 dopamine receptor (human) potentiation; P14416; HEK293 T-REx D2, calcium flux, EC20 dopamine potentiation; potentiation, % at 10 µM; actives 0.34% (n = 340,000); AID 485347;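 active = potentiation over 3 SD above the plate norm, cut at about 30% in these data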; also: 0% is about no effect
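Primary screen. Calcium kinetics in induced HEK293 T-REx D2 cells: compound pre-addition 180 s, EC20 dopamine, 180 s more.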
Numbers without * were called inactive; ? = inconclusive; . = no result given.

SMILES | D2 ag-1 | D2 ag-2 | D2 PAM-1 | D2 antagonist | D2 PAM-2
O=C(c1ccc([N+](=O)[O-])cc1)N1CCN(C(=O)c2cccs2)CC1 | 0 | . | -8 | . | -5
CCOC(=O)c1cnn(CCOC(=O)Cc2cccs2)c1NC(=O)Cc1cccs1 | -3 | 0 | -4 | 34* | 2
Cc1sc2nc(CSc3ccccc3)nc(N3CCN(C)CC3)c2c1C | -3 | 1 | -32 | 90* | -37
COc1cc(C2CC(=O)Oc3c(C(CCN4CCCC(C)C4)c4ccc(N(C)C)cc4)c(OC)cc(OC)c32)cc(OC)c1OC (stereo not given) | 1 | 0 | -24 | 44* | -18
COc1cccc(-n2c(-c3ccco3)nc3nc4ccccc4nc32)c1 | -3 | 0 | -2 | 4 | -13
COc1cc(OC)c(OC)cc1CN1CCc2nc(Nc3ccc4c(c3)OCCO4)ncc2C1 | . | . | . | . | 6
COc1ccc(CCNC(=O)c2cc3c(=O)[nH]c4ccc(C)cc4c3s2)cc1OC | . | -1 | . | . | 1
CC(C)COc1ccc(C(=O)Nc2nnc(S(=O)(=O)N(C)Cc3ccco3)s2)cc1 | . | 0 | . | . | 8
CCCn1c(O)c(CN2CCCCC2)c(C)c(C#N)c1=O | 8 | 14 | 64* | 13 | -15
CC(C)C(=O)c1cc2c(cc1NC(=O)c1ccccc1F)OCCO2 | . | 0 | . | . | 2
COc1ccccc1CNC(=O)C1CCN(S(=O)(=O)c2c(C)noc2/C=C/c2c(C)cc(C)cc2C)CC1 | . | 0 | . | . | -3
O=C(N/N=C/c1cccc(O)c1)N/N=C/c1cccc(O)c1 | 2 | 2 | 3 | 24 | -4
Cc1cc(C)nc(SCC(=O)N2CCc3ccccc32)n1 | -2 | . | -2 | . | .
CCC(=O)c1ccccc1OCCN1CCN(CC)CC1 | 1 | -1 | -13 | 38* | -20
COc1ccc(NC(=O)CCCCC(=O)Nc2ccc(OC)cc2OC)c(OC)c1 | -2 | . | -2 | . | .
O=C(O)CCC(=O)CCC(=O)c1ccccc1 | 0 | 0 | -3 | 35* | -8
Cc1ccc(C2C(C(=O)c3cccs3)=C(O)C(=O)N2c2nnc(C)s2)cc1 (stereo not given) | -2 | 40* | 1 | 5 | 10
CC1CCC/C(=N/Nc2ccc([N+](=O)[O-])cc2[N+](=O)[O-])C1 (stereo not given) | 7 | 1 | 74* | -7 | -1
COc1ccc(S(=O)(=O)c2cn(C)c3cc(N4CCCC4)c(F)cc3c2=O)cc1 | . | 0 | . | . | -10
CCn1c(=O)cc(OCC(=O)NCCCN2CCC(C)CC2)c2ccccc21 | -3 | . | -27 | . | -16
O=C1C2C3C=CC(C4CC34)C2C(=O)N1/N=C/c1cccs1 (stereo not given) | 9 | 0 | 61* | 4 | 8
CCC(=O)N1CCc2cc(CNC(=O)c3ccccc3C)ccc21 | . | 1 | . | . | 10
CN1CCN(c2ccc(NS(=O)(=O)c3ccc(Cl)cc3)cn2)CC1 | -2 | -1 | -8 | 33* | -5
OC(COCc1cccs1)CN1CCN(c2cccc(C(F)(F)F)c2)CC1 (stereo not given) | 0 | 2 | -28 | 50* | -19
COc1ccccc1C(=O)c1c(N)c(-c2nc(-c3ccccc3)cs2)c2ccccn12 | . | . | . | . | 0
SMILES | D2 ag-1 | D2 ag-2 | D2 PAM-1 | D2 antagonist | D2 PAM-2
CC1=C(C(=O)Nc2ccc(Cl)cc2)C(c2ccc(C(F)(F)F)cc2)n2nnnc2N1 (stereo not given) | . | 0 | . | . | -8
Cc1cc(C)cc(NC(=O)c2ccc3c(c2)nnn3C2CCCC2)c1 | . | 1 | . | . | 9
CC(=O)c1cccc(NC(=O)c2cc(-c3ccc(Cl)s3)nc3ccccc23)c1 | . | 3 | . | . | .
COc1cccc(N2CCN(C(=O)c3cc4c(OC)c(OC)c(OC)cc4[nH]3)CC2)c1 | 2 | 1 | -9 | 38* | -12
CC(=O)Nc1ccc(/C=C2\Sc3ccccc3C2=O)cc1 | ? | 3 | 56* | 23 | -9
O=C(O)Cc1cn(-c2ccccc2)nc1-c1ccc(Cl)cc1 | 1 | -1 | -16 | -10 | 31*
COC(=O)C1=C(C)N(c2ccc(Cl)c(Cl)c2)C(=O)C1 | -3 | 1 | -23 | 32* | -4
Cc1oc(-c2cccc(Cl)c2)nc1CN1CCC(C(=O)NCCCN2CCN(c3cccc(Cl)c3)CC2)CC1 | . | . | . | . | -22
COc1ccc(N(CC(=O)Nc2c(C)n(C)n(-c3ccccc3)c2=O)S(=O)(=O)c2ccc(C)cc2)cc1OC | -2 | 2 | -2 | 35* | 8
CC(C)(C)c1ccc(-c2noc(CCC(=O)Nc3cccnc3)n2)cc1 | 5 | 2 | -1 | 36* | -1
Cc1ccccc1C(=O)Nc1ccnn1C1CCN(CCCc2ccccc2)CC1 | ? | 2 | -7 | -13 | 17
O=C(CSc1nnc(-c2ccccc2)c(-c2ccccc2)n1)NCc1ccco1 | -3 | 0 | -3 | 40* | 7
CCCNS(=O)(=O)c1ccc(OCC(=O)OC)cc1 | 2 | 1 | 9 | 6 | -6
CCOC(=O)C1CCN(Cc2ccccn2)CC1 | . | 27 | . | -6 | -15
Cc1oc2ncn(CC(C)C)c(=O)c2c1C(=O)NCCCN(C)Cc1ccccc1 | . | 1 | . | . | -3
C/C=C(/C)C(=O)Nc1cccc(C2=NOC3(C2)C[C@@H](C(N)=O)N(C(=O)CC)C3)c1 (stereo not given in full) | 0 | 0 | -2 | 43* | -20
COc1ccccc1NC(=O)Cn1c(=O)n(C)c(=O)c2sc3c(c21)COC(C)(C)C3 | 4 | 0 | -9 | 32* | -5
CC(=O)c1c(N2CCCC2)[nH]c(-c2ccccc2)nc1=S | -1 | 2 | -20 | 2 | -2
CC(C)CCNc1nc(N)c([N+](=O)[O-])c(NCC2CCCO2)n1 (stereo not given) | 2 | 32* | -31 | 24 | 2
O=C(COC(=O)C1=COCCO1)Nc1cc(S(=O)(=O)N2CCCCC2)ccc1Cl | 0 | 2 | -4 | 7 | 13
Cc1cc(C)cc(-n2ccnc2SCC(=O)Nc2ccc3c(c2)OCO3)c1 | . | -2 | . | . | -20
CC(NC(=O)Nc1ccc(O)cc1)(C(F)(F)F)C(F)(F)F | 13 | 1 | 118* | -2 | 6
NNC(=O)CN1C(c2cccc(Cl)c2)=Nc2ccc(Br)cc2C1c1ccccc1 (stereo not given) | -1 | 1 | -42 | 34* | -21
CC(=NO)c1ccc2c(c1)C(=NO)c1ccccc1-2 | 13 | . | 83* | . | .
CN1/C(=C\C=C(/C#N)C(=O)Nc2ccc(Cl)cc2)C(C)(C)c2ccccc21 | -2 | 40* | -16 | 9 | -20

Bioassay records from PubChem.
